Assay results: the supplement of paper PMC12494721
Where a name gives a salt, the structure may show the parent alone.

System: Escherichia coli IAI1
Test: fold change of Putrescine concentration vs plate DMSO controls (fold change (ratio)); higher = more amine produced, active = hit call of the paper (significant change in both replicates, either direction)
Conditions: incubation time: 27 h, anaerobic, 37 °C;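 for the amine columns active = adjusted P below 0.05 in both replicates with a change the same way and a mean fold change under 0.8 or over 1.25; inactive = the rest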
Summary of the method: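 Amine values are fold changes relative to DMSO-only wells on the same plate. They derive from 27 h, 37 °C anaerobic mGAM cultures of four gut bacterial strains in 80 µL wells, dosed at 20 µM final, or 50 µM final for sweeteners. Extraction of the whole culture, LC–triple-quadrupole MS in dynamic MRM mode, external calibration curves and within-batch drift correction were used, with 2 biological replicates averaged.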

Fold change of Putrescine concentration, inactive:
CCOc1ccc2c(c1)C(C)=CC(C)(C)N2 [Ethoxyquin] (20 µM) 1, CN1CC2c3ccccc3Oc3ccc(Cl)cc3C2C1 (stereo not drawn) [Asenapine maleate] (20 µM) 1, CCOC(=O)OC(C)OC(=O)[C@@H]1N2C(=O)[C@@H](NC(=O)[C@H](N)c3ccccc3)[C@H]2SC1(C)C (stereo partly drawn) [Bacampicillin hydrochloride] (20 µM) 0.928, CCCOc1ccccc1-c1nc2[nH]nnc2c(=O)[nH]1 [Zaprinast] (20 µM) 0.969, CCCCC(O)c1ccccc1 (stereo not drawn) [Fenipentol] (20 µM) 1.01, CN[C@H](CC(C)C)C(=O)N[C@H]1C(=O)N[C@@H](CC(N)=O)C(=O)N[C@H]2C(=O)N[C@H]3C(=O)N[C@H](C(=O)N[C@H](C(=O)O)c4cc(O)cc(O)c4-c4cc3ccc4O)[C@H](O)c3ccc(c(Cl)c3)Oc3cc2cc(c3O[C@@H]2O[C@H](CO)[C@@H](O)[C@H](O)[C@H]2O[C@H]2C[C@](C)(N)[C@H](O)[C@H](C)O2)Oc2ccc(cc2Cl)[C@H]1O [Vancomycin hydrochloride] (20 µM) 1.01, N#Cc1ccc(Oc2ccc3c(c2)COB3O)cc1 [Crisaborole] (20 µM) 1.03, COc1ccc([C@@H]2Sc3ccccc3N(CCN(C)C)C(=O)[C@@H]2OC(C)=O)cc1 [Diltiazem hydrochloride] (20 µM) 0.982
